PubChem BioAssay (NCI)
This is part of a sample that, as a whole, favours compounds with a hit. Of some 83,000 tested, about 20% had one in any assay.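 Cell lines were cultured in 96-well plates, exposed to a single compound concentration, and assessed for percent growth 48 hours later.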 Activity calls are given as the source filed them.

What follows are compounds tested on NCI-H522 lung (assay: NCI-60 one-dose screen, 48 h (100 = growth as untreated, 0 = no growth, -100 = all killed)). Conditions: 10 µM unless noted.
Experimental: Growth inhibition of the NCI-H522 human Non-Small Cell Lung tumor cell line is measured as a screen for anti-cancer activity. Cells are grown in 96 well plates and exposed to the test compound for 48 hours. Compounds are tested at a single concentration, which is 10^-5 M for most compounds. The reported endpoint is percent growth (GI% or GIPRCNT), where numbers from 0 - 100% represent growth inhibition, and numbers from -100% - 0 represent cell death. For example, a value of 40 represents 60% growth inhibition. A value of 0 means no net growth occurred over the course of the experiment. A value of -40 indicates 40% of cells at the beginning of the experiment died by the end of the experiment. A value of -100 means all cells are dead at the end of the experiment.
NCI-60 Human Tumor Cell Lines Screen was performed using the standard one-dose NCI protocol, which is described in more detail at https://dtp.cancer.gov/discovery_development/nci-60/default.htm.
Compounds with GIPRCNT values below 10 were considered active. Activity score was based on GIPRCNT using the following formula: […]
Score is 0 for GIPRCNT values of 100 or above, 50 for GIPRCNT values of 0, and 100 for GIPRCNT values of -100.

Structure (SMILES) | growth
CCOC(=O)c1c(C)nc2ccccc2c1/C=C/c1ccc(OC)cc1 | 53.5% (inactive)
COc1ccc(Cc2cnc(NC(=O)c3sc4ccccc4c3Cl)s2)cc1 | -14.2% (active)
COc1cc(N2C(=O)[C@H](c3ccccc3)C2c2ccc(SC)cc2)cc(OC)c1OC (stereo not given in full) | -9.45% (active)
O=C(Cn1nnc([N+](=O)[O-])n1)c1ccccc1 | 86.9% (inactive)
COc1ccc(Cn2cc(C(=O)N=Nc3c(O)[nH]c4c(Cl)cccc34)nn2)cc1 | 84% (inactive)
C/C(=C(/c1ccc(Cl)cc1)c1ccc(OCCCN(C)C)cc1)c1ccc(Cl)cc1 | 99.7% (inactive)
CCCCn1sc(=O)n(Cc2ccc(CNC(=O)OCc3ccc4c(Cl)cc(Cl)c(O)c4n3)cc2)c1=O | 69.9% (inactive)
C=CCCC(=O)N1C=CC(=O)[C@H](O)[C@@H]1/C=C/c1ccccc1 | 74.1% [100 µM] (inactive)
C=CCOC(=O)C1=C(C)NC(=O)NC1c1c(Cl)n(C)c2ccccc12 (stereo not given) | 93.3% (inactive)
CC[C@H](Nc1nc(N)nc(C)c1C#N)c1nc2cccc(NCCCCCC(=O)NO)c2c(=O)n1-c1ccccc1 | 53.2% (inactive)
Cc1cc2nc(-c3c(-c4ccc(F)cc4)nc4sccn34)[nH]c2cc1C | 85% (inactive)
COc1cc(C#Cc2ccc(=O)oc2C#Cc2ccccc2)cc(OC)c1OC | 18.2% (inactive)
COc1ccc(-c2cc(C(=O)N3N=C(c4ccc(N)cc4)CC3c3ccccc3)c3ccccc3n2)cc1 (stereo not given) | 23.7% (inactive)
COc1cc2c(c(OC)c1OC)C(=O)N[C@@H]1[C@@H](O)[C@@H](O)[C@H](O)C[C@@H]21 | 97.7% (inactive)
COc1ccc2c(c1)c(-c1ccc(-c3cn(C)c4ccc(OC)cc34)[nH]1)cn2C | -47.8% (active)
O=C1NC(=Nc2ccc(O)cc2)S/C1=C\c1cccs1 | 15.5% (inactive)
CC(C(=O)O)n1c(O)c(C=Nc2cccnc2)sc1=S (stereo not given) | 89.2% (inactive)
CCN(CC)CCOc1nc2c3ccc(Cl)cc3nn2c2ccccc12 | 27.9% (inactive)
CCCCCCNc1nc(NCCCCCC)c2[nH]c(NCCCCCC)nc2n1 | -42% (active)
NNC(=S)N/N=C/c1ccccn1 | -14.3% (active)

Structure (SMILES) | growth
O=C1Nc2ccc(F)cc2/C1=C\c1nc(-c2ccccc2F)n2ccccc12 | 52.1% (inactive)
CCOC(=O)/C=C/c1c(C)[nH]c(=O)[nH]c1=O | 59.6% (inactive)
Cc1nn(-c2ccccc2)c(N2CCCCC2)c1/C=N/NC(=O)Cn1c(=O)sc2ccccc21 | 64.9% (inactive)
O=C(O)c1cn(C2CC2)c2cc(N3CCN(C(=O)N/N=C/c4ccccc4)CC3)c(F)cc2c1=O | 78% (inactive)
O=C1NC(=C(Cl)Cl)/C(=N/S(=O)(=O)N2CCCCC2)N1 | -82.3% (active)
COC(=O)c1c2c(n3ccc(C)cc13)C(=O)c1ccccc1C2=O | 47.5% (inactive)
CNC(=O)c1c(NC(=O)c2ccc(C(C)(C)C)cc2)sc2c(CN(C)C)c(O)ccc12 | 75.9% (inactive)
CC(C)CN1CC(C(=O)Nc2ccc3c(c2)-c2ccccc2C3)CC1=O (stereo not given) | 51.3% [50 µM] (inactive)
COC(=O)/C=C1/SC(=Nc2cccc(Cl)c2)N(CCc2c[nH]c3ccc(O)cc23)C1=O | 11% (inactive)
COc1ccc2cc(-c3ccc(-c4ccc(C(=N)N)s4)s3)ccc2c1 | -46.7% (active)
CCC(CC)(N(CC(=O)O)CC(=O)O)C(CC)(CC)N(CC(=O)O)CC(=O)O | 100% (inactive)
O=C(N/N=C/c1ccc(O)cc1O)c1ccc(Nc2ccnc(C(F)(F)F)c2)cc1 | 44.2% (inactive)
N#Cc1c(N2CCOCC2)nc(=S)[nH]c1-c1ccccc1 | 59.6% (inactive)
CN1CCN(c2ccc3c(c2)nc(NNC(=O)c2cnccn2)c2cccn23)CC1 | 15.7% (inactive)
COc1ccc(/C(C)=C(\c2ccc(OCCN3CCCCCC3)cc2)c2ccc(OC(=O)c3ccccc3)cc2)cc1 | 68.3% (inactive)
COc1cccc(/C=C/C(=O)c2cc3c(N)c(C(=O)Nc4cccc(Cl)c4C)sc3nc2C)c1 | -69.7% (active)
CCOc1ccc(NC(=O)c2cc(OC)c(OC)c(OC)c2)cc1 | 42.3% (inactive)
O=C1Nc2ccccc2/C1=C/c1cn(C[C@@H](O)Cn2c3ccccc3c(=O)c3ccccc32)c2ccccc12 | 55.5% (inactive)
O=C1OCC2=C1C(c1cccc(F)c1)c1cc3c(cc1N2CCO)OCO3 (stereo not given) | 12.5% (inactive)
Clc1nn2c(Cn3cnc4c(NCc5ccccc5)ncnc43)nnc2c2ccccc12 | 43.7% (inactive)
